Measurements as given in PubChem BioAssay (Tox21).
Values joined by “and” are separate entries in the source; they are usually repeats but may differ in a detail not shown here. Identical values can stand only once. Results filed as inconclusive are left out. Entries that show only a call come without a potency. A structure can be active in one record and inactive in another. Active and inactive are the calls of the source. Unless noted, calls come from the whole dose curve.

Test system: not listed separately
Assay: qHTS assay to identify small molecule antagonists of the estrogen receptor alpha (ER-alpha) signaling pathway - cell viability counter screen (AID 743074);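 note: HEK293 cells carrying ER-alpha-UAS-bla reporter stimulated with 17beta-estradiol; nearly all actives have a fitted effect of over 45% in size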; note: potency is the fitted concentration of half-maximal effect
Conditions: ERalpha-bla HEK293 viability, CellTiter-Glo luminescence, 18 h; series mostly up to 69.4 µM; activity, negative = cytotoxicity: at the top concentration

| SMILES | Potency | activity, negative = cytotoxicity |
| --- | --- | --- |
| COc1ccc2cc(S(=O)(=O)N[C@H](CC(=O)N[C@H](Cc3ccc(CN4[C@H](C)CCC[C@@H]4C)cc3)C(=O)N(C)C(C)C)c3ccc4c(c3)OCO4)ccc2c1 | 52 µM (active) | – |
| Cc1cc(=O)oc2cc(O)ccc12 | inactive | – |
| O=C1OC2(c3ccccc31)c1cc(Br)c(O)c(Br)c1Oc1c2cc(Br)c(O)c1Br | inactive | – |
| CN1[C@@H]2CC(OC(=O)[C@H](CO)c3ccccc3)C[C@H]1[C@@H]1O[C@@H]12 (stereo partly specified) | inactive | – |
| CN(C)CCOC(C)(c1ccccc1)c1ccccn1 (stereo unspecified) | – | -11.7% (inactive) |
| CN1CCC[C@H]1c1cccnc1 | inactive | – |
| CC(=O)C(=O)O | inactive | – |
| CC(=O)CCC(=O)O | inactive | – |
| NC(=O)n1c(O)c(C(=O)c2cccs2)c2cc(Cl)ccc21 | – | -16.6% (inactive) |
| O=C(O)CC(O)C(=O)O (stereo unspecified) | inactive | – |
| CC/C(=C(\c1ccccc1)c1ccc(OCCN(C)C)cc1)c1ccccc1 | 48.9 µM (active) and 49.4 µM (active) and 49 µM (active) | – |
| CC(C)c1c(C(=O)Nc2ccccc2)c(-c2ccccc2)c(-c2ccc(F)cc2)n1CC[C@@H](O)C[C@@H](O)CC(=O)O | inactive | – |
| C=C(C)C(=O)OCC(C)O (stereo unspecified) | inactive | – |
| Cc1c(C(=O)O)c(O)cc2c1C(=O)c1c(O)c([C@@H]3O[C@H](CO)[C@@H](O)[C@H](O)[C@H]3O)c(O)c(O)c1C2=O | inactive | – |
| Cc1cc(C)nc(NS(=O)(=O)c2ccc(N)cc2)n1 | inactive | – |
| CCCCC(CC)C(=O)O (stereo unspecified) | inactive | – |
| CCCCCCCCCCCC[N+](C)(C)Cc1ccccc1 | 10.7 µM (active) and 24.1 µM (active) and 26.7 µM (active) | – |
| CCN(Cc1c(F)cccc1Cl)c1c([N+](=O)[O-])cc(C(F)(F)F)cc1[N+](=O)[O-] | – | -16.4% (inactive) |
| NC(=O)c1cccnc1 | inactive | – |
| O=S1(=O)OC(c2ccc(O)cc2)(c2ccc(O)cc2)c2ccccc21 | inactive | – |
| CCc1nc(N)nc(N)c1-c1ccc(Cl)cc1 | 7.02 µM (active) | – |
| CN(N=O)C(=O)N[C@@H]1[C@@H](O)[C@H](O)[C@@H](CO)O[C@@H]1O | inactive | – |
| NC1CCCCC1 | inactive | – |
| NS(=O)(=O)O | inactive | – |
| C=CCc1ccc(O)c(OC)c1 | inactive | – |
| CC(C)NCC(O)c1ccc(O)c(O)c1 (stereo unspecified) | inactive | – |

Molecular target: Estrogen receptor (Homo sapiens) (UniProt P03372)
Assay: qHTS assay to identify small molecule agonists of the estrogen receptor alpha (ER-alpha) signaling pathway (AID 743075);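 note: HEK293 GripTite cells with ER-alpha and UAS-driven beta-lactamase reporter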
Conditions: HEK293 ER-alpha-UAS-bla, beta-lactamase FRET ratio, 18 h; series mostly up to 70.1 µM; activation: at the top concentration

Chain of Estrogen receptor (Homo sapiens) (P03372 whole entry, looked up): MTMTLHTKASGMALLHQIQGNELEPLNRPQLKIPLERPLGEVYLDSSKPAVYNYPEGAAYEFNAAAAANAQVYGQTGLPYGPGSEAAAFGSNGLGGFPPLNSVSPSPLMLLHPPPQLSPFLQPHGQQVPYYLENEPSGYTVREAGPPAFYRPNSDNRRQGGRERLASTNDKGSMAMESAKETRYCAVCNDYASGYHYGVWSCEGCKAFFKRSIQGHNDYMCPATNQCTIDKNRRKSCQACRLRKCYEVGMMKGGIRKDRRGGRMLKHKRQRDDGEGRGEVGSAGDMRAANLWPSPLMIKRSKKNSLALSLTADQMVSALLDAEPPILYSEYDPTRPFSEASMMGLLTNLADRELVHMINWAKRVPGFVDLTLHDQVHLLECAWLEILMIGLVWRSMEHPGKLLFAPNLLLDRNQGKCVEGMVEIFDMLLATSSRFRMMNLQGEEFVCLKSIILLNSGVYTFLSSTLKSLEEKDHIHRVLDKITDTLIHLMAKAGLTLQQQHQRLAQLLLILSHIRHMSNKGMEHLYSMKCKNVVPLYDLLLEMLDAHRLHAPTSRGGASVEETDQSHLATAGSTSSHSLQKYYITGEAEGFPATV

| SMILES | Potency | activation |
| --- | --- | --- |
| Cc1cc(=O)oc2cc(O)ccc12 | inactive | – |
| O=C1OC2(c3ccccc31)c1cc(Br)c(O)c(Br)c1Oc1c2cc(Br)c(O)c1Br | inactive | – |
| CN1[C@@H]2CC(OC(=O)[C@H](CO)c3ccccc3)C[C@H]1[C@@H]1O[C@@H]12 (stereo partly specified) | inactive | – |
| O=C(Nc1ncc([N+](=O)[O-])s1)c1cccs1 | – | -3.6% (inactive) |
| CC(=O)CCC(=O)O | inactive | – |
| Nc1ccc(O)c([N+](=O)[O-])c1 | – | 102% (inactive) |
| NC(=O)n1c(O)c(C(=O)c2cccs2)c2cc(Cl)ccc21 | – | -6.51% (inactive) |
| C=C(C)C(=O)OCC(C)O (stereo unspecified) | inactive | – |
| Cc1c(C(=O)O)c(O)cc2c1C(=O)c1c(O)c([C@@H]3O[C@H](CO)[C@@H](O)[C@H](O)[C@H]3O)c(O)c(O)c1C2=O | inactive | – |
| CCN(Cc1c(F)cccc1Cl)c1c([N+](=O)[O-])cc(C(F)(F)F)cc1[N+](=O)[O-] | – | 2.61% (inactive) |
| NC(=O)c1cccnc1 | inactive | – |
| COc1ccc(OC(F)(F)F)cc1CN[C@H]1CCCN[C@H]1c1ccccc1 | – | -1.92% (inactive) |
| O=S1(=O)OC(c2ccc(O)cc2)(c2ccc(O)cc2)c2ccccc21 | inactive | – |
| CCc1nc(N)nc(N)c1-c1ccc(Cl)cc1 | inactive | – |
| CN(N=O)C(=O)N[C@@H]1[C@@H](O)[C@H](O)[C@@H](CO)O[C@@H]1O | inactive | – |
| NC1CCCCC1 | inactive | – |
| C=CCc1ccc(O)c(OC)c1 | inactive | – |

Molecular target: Estrogen receptor (Homo sapiens) (UniProt P03372)
Assay: qHTS assay to identify small molecule agonists of the estrogen receptor alpha (ER-alpha) signaling pathway using the BG1 cell line (AID 743079; active = well fitted activation curve with a large enough effect in the repeat runs; note: nearly all actives have a fitted effect of over 20% in size; note: potency is the fitted concentration of half-maximal effect)
Conditions: BG1Luc4E2 cells, ERE-luciferase agonist, 22 h; series mostly up to 70.3 µM; activation: at the top concentration

| SMILES | Potency | activation |
| --- | --- | --- |
| Cc1cc(=O)oc2cc(O)ccc12 | inactive | – |
| O=C1OC2(c3ccccc31)c1cc(Br)c(O)c(Br)c1Oc1c2cc(Br)c(O)c1Br | – | -11.5% (inactive) |
| CN1[C@@H]2CC(OC(=O)[C@H](CO)c3ccccc3)C[C@H]1[C@@H]1O[C@@H]12 (stereo partly specified) | inactive and 23.7 µM (active) and 48.6 µM (active) | – |
| CC(=O)CCC(=O)O | 15 µM (active) and inactive | – |
| Nc1ccc(O)c([N+](=O)[O-])c1 | – | 9.38% (inactive) |
| C=C(C)C(=O)OCC(C)O (stereo unspecified) | inactive | – |
| Cc1c(C(=O)O)c(O)cc2c1C(=O)c1c(O)c([C@@H]3O[C@H](CO)[C@@H](O)[C@H](O)[C@H]3O)c(O)c(O)c1C2=O | inactive | – |
| CCN(Cc1c(F)cccc1Cl)c1c([N+](=O)[O-])cc(C(F)(F)F)cc1[N+](=O)[O-] | 21.7 µM (active) | – |
| NC(=O)c1cccnc1 | inactive | – |
| O=S1(=O)OC(c2ccc(O)cc2)(c2ccc(O)cc2)c2ccccc21 | 15 µM (active) and inactive | – |
| CN(N=O)C(=O)N[C@@H]1[C@@H](O)[C@H](O)[C@@H](CO)O[C@@H]1O | inactive | – |
| NC1CCCCC1 | inactive | – |
| C=CCc1ccc(O)c(OC)c1 | inactive | – |
